Compound activity: PubChem, Sanford-Burnham Center for Chemical Genomics
TWEAK-Fn14 inh = inhibitors of TWEAK-Fn14 interaction signaling; inhibition, % at 10 µM; AID 1159606; 360,000 compounds, 2% hits; TWEAK-stimulated Fn14 reporter cells, luciferase luminescence, 8 h; in the data active = inhibition above about 50%
Peg3 prom inh = Peg3 promoter activity inhibition; HeLa PEG-Prom luciferase reporter, luminescence, overnight; inhibition, % at 20 µM; 360,000 compounds, 1.7% hits;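 active = inhibition of at least 50% at 20 µM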
KKLEB cytotox = counter-screen for CF NF-kB inhibitors: cytotoxicity; KKLEB CF airway cells viability, ATPlite luminescence, overnight; stronger effect = lower value; cells stimulated with P. aeruginosa culture filtrate; activity change (cytotoxicity), % at 5 µM; 360,000 compounds, 0.36% hits;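 active = corrected activity change at or below -50% at 5 µM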
TROY signal inh = inhibitors of TROY-dependent NF-kB signaling. inhibition, % at 10 µM. 360,000 compounds, 0.98% hits. Q293 LMP1-TROYcd NF-kB luciferase reporter, 4 h;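 active = compounds whose plate-normalised and pattern-corrected inhibition of the luciferase reporter signal at the single screening dose is 50% or more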
CF NFkB inh = blocks PAF-induced NF-kB reporter in cystic fibrosis cells; 360,000 compounds, 0.86% hits; inhibition, % at 5 µM; KKLEB NF-kB-GFP reporter, GFP fluorescence overnight;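 active = at least 50% inhibition at 5 µM, scaled per plate between neutral and stimulator controls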;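 also: PAF is a Pseudomonas aeruginosa culture filtrate used as stimulus; plate controls were PAF-stimulated DMSO wells for no effect and unstimulated DMSO wells for full effect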
HIF-2a block = blocks HIF-2a reporter activity; AID 624352; inhibition, % at 18.8 µM; 360,000 compounds, 0.72% hits; 786-0 RCC cells HIF-2a reporter, luciferase luminescence, overnight;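 active = inhibition of the luminescence signal of 40% or more relative to plate controls, in a single-dose primary screen at 18.75 µM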
Starred values were filed as active, the others as inactive; . = no result shown. Compounds with a hit are over-represented: about 4% of the library has one in this group of screens.

SMILES	TWEAK-Fn14 inh	Peg3 prom inh	KKLEB cytotox	TROY signal inh	CF NFkB inh	HIF-2a block
CCN(CC(=O)Nc1ccccc1OC)C(=O)c1cc(S(=O)(=O)N2CCCCCC2)ccc1OC	-24.6	9.5	-1.7	-14.3	4.7	19.0
CC1Cc2ccccc2N1C(=O)COC(=O)c1c2c(nc3ccccc13)CCCCC2 (configuration not stated)	34.8	50.9*	-6.3	-7.2	42.8	-25.3
CC(C)(C)C(=O)Nc1ccc(/C=C/C(=O)c2ccco2)cc1	54.2*	-99.3	2.8	71.7*	17.7	-212.4
O=c1c2ccccc2oc2cc(C#Cc3ccccn3)ccc12	64.6*	-201.9	21.6	14.1	-47.0	-263.6
Cc1cc(C)cc(NC(=O)[C@H](NC(=O)[C@@H]2Cc3ccccc3CN2)c2ccccc2)c1	-0.9	-17.7	-6.4	-13.7	1.5	-32.2
Cc1ccc(Cc2c(-c3cccc(Cl)c3)nc3c4ccccc4ccn23)cc1	8.5	-18.8	-7.6	5.6	4.1	-39.6
CCN(C(=O)CSc1nccc(=O)[nH]1)c1cccc2ccccc12	-1.7	4.2	6.2	-1.3	-13.8	3.4
COC(=O)c1ccccc1S(=O)(=O)NNC(=O)Nc1ccccc1	68.8*	-2.2	8.1	32.7	-33.7	-1.9
COc1ccc(-c2cc(=O)c3ccc(O)cc3o2)cc1	0.3	-195.4	20.5	-69.8	-12.5	-227.4
COc1ccc(N2CCc3c(C)nc4c(OC)cc(OC)cc4c32)cc1	-82.1	73.6*	1.8	-11.4	-153.8	28.5
COc1cc(/C=C2\SC(=S)N(CC(=O)Nc3ccccn3)C2=O)cc(OC)c1OC	25.5	4.4	-8.7	-7.1	-17.6	20.8
Cc1nn(CCCC(=O)Nc2cc(Oc3ccc(F)cc3)cc([N+](=O)[O-])c2)c(C)c1[N+](=O)[O-]	7.7	14.0	2.9	38.5	-33.4	20.6
Cc1cccc(C)c1-n1nnnc1C1(C)CCC(=O)N1Cc1cccc(C(F)(F)F)c1 (configuration not stated)	-5.1	.	.	-8.1	.	-2.9
Cn1nc(C(C)(C)C)cc1C(=O)N1CCC(C)(C(=O)NS(=O)(=O)C2CC2)C1 (configuration not stated)	-15.4	-9.6	11.0	-5.5	-3.7	9.1
COc1ccc(Cl)cc1NC(=S)NC(=O)c1ccco1	-5.8	-45.1	-4.2	-27.0	-8.8	-92.8
COc1ccc(NC(=O)c2sc3ncnc(N4CCN(c5ccccn5)CC4)c3c2C)cc1Cl	75.8*	20.7	-10.8	22.0	-20.0	-39.4
Cc1cc(/C=C2\SC(=S)NC2=O)c(C)n1-c1cccc(O)c1	-12.8	-268.2	4.6	-39.0	-23.5	-294.1
Cc1ccc(NC(=S)NC(=O)C2CCCC2)c(Br)c1	-16.2	-302.7	-3.0	-6.2	22.4	-230.3
OC(c1cc(C(F)(F)F)nc2c(Cl)cc(Cl)cc12)C1CCCCN1 (configuration not stated)	18.9	108.6*	-3.8	-19.3	5.8	2.8
Cc1[nH]c2ccccc2c1C(=O)CSc1nc2cc(S(=O)(=O)N3CCCCC3)ccc2o1	54.9*	27.4	2.2	-10.6	13.9	8.4
C[C@@H]1CN([C@H](C)CO)S(=O)(=O)c2ccc(C#Cc3ccccc3F)cc2O[C@@H]1CN(C)C(=O)Cc1ccccc1	50.1*	30.7	-10.2	30.4	26.4	27.9
COc1cccc(C(=O)OCC(=O)NCC2CCCO2)c1 (configuration not stated)	12.5	2.2	17.5	-13.6	-13.6	2.8
CC(C)(C)S(=O)N1Cc2cc(C(=O)Nc3ccc(-c4ccccc4)cc3)nc(-c3cccc(-c4cc5ccccc5o4)c3)c2[C@@H]1CCO (some centres not stated)	-15.7	93.1*	-14.0	-4.5	16.9	1.5
CC(=O)Nc1cccc(-c2csc(Nc3cc(C)ccn3)n2)c1	49.0	-183.7	-9.7	20.7	27.8	-215.2
CC(C)(C)c1cc[n+](C2=C([O-])c3ccccc3C(=O)/C2=N\S(=O)(=O)c2ccccc2)cc1	79.5*	15.5	-14.4	59.9*	-1.6	2.9
SMILES	TWEAK-Fn14 inh	Peg3 prom inh	KKLEB cytotox	TROY signal inh	CF NFkB inh	HIF-2a block
COc1cc2[nH]c(C(=O)Nc3ccc4c(c3)OCCO4)cc2c(OC)c1OC	70.7*	-69.2	-0.6	55.9*	-8.7	-42.6
CCc1ccc(NC(=O)CSc2nc(CSc3ccc(C)cc3)cc(=O)[nH]2)cc1	-36.7	-2.9	12.8	8.3	6.8	2.2
COc1ccc(C2c3c(ncn(CCN4CCOCC4)c3=N)Oc3ccc4ccccc4c32)cc1 (configuration not stated)	-13.0	60.3*	-14.3	-4.7	-13.6	20.2
NC(=O)COC(=O)c1ccc2noc(-c3ccccc3)c2c1	-25.7	-72.2	-3.7	-48.0	-7.5	-118.3
COc1cccc(/C=N/Nc2ncnc3scc(-c4ccccc4)c23)c1O	63.5*	60.0*	-6.3	43.6	1.6	11.1
CS(=O)(=O)N(CC(=O)N1CCOCC1)c1ccccc1Br	1.4	2.2	-2.0	-1.6	-11.9	9.7
Cc1cc(C)c2nc3nc(C)c(C)cc3c(N)c2c1	-80.6	65.6*	-2.8	-81.0	-115.3	-9.9
CCCCC(CC)CN=C(N)NC(N)=NCCCCCCN=C(N)NC(N)=NCC(CC)CCCC (configuration not stated)	105.3*	102.6*	-17.0	71.1*	52.4*	97.8*
CCC1(CCC(C)C)SC(N)=NC1=O (configuration not stated)	4.6	-7.2	-9.1	-13.5	5.2	11.9
Cc1cccc(NC(=S)N=Nc2c(O)n(CN3CCOCC3)c3ccccc23)c1C	50.3*	21.5	12.2	-9.8	-1.1	17.0
O=C(NCc1nc(-c2ccc(C(F)(F)F)cc2)no1)Nc1ccc(F)cc1F	9.9	10.2	6.0	-2.3	1.7	11.2
O=C(c1cc(-c2ccc(F)cc2)on1)N1CCOCC1	31.5	-165.2	2.0	-3.3	8.2	-140.7
CC1(C)Oc2ccc(NC(=O)C3COc4ccccc4O3)cc2O1 (configuration not stated)	41.7	-100.6	0.9	54.5*	-24.0	-116.1
O=C(OCC(=O)N1CCc2ccccc21)[C@@H]1CC(O)CN1S(=O)(=O)c1ccccc1[N+](=O)[O-] (some centres not stated)	10.7	3.7	-10.4	10.7	-2.6	5.1
CCCc1ccc(OC(=O)c2ccc(O)cc2Cl)cc1	39.8	-200.4	-4.9	57.5*	13.1	-267.8
COc1ccc(N=N/C(=C\O)C(=O)c2cccs2)cc1	68.9*	1.1	-49.5	9.2	75.5*	-76.4
O=C(Cn1nnc(-c2ccccc2NC(=O)c2ccccc2)n1)Nc1ccc2c(c1)OCCO2	2.1	-1.4	-53.6*	-15.9	20.4	-0.8
O=c1c(=NNc2ccccc2Cl)c(=O)c2ccccc12	97.6*	-6.3	-44.1	66.7*	-8.8	-144.2
O=C(NNc1nc2ccccc2s1)c1ccccc1F	2.7	-44.6	-1.9	68.6*	-2.1	-71.9
